“And” between values parts separate entries of the source, which are not always exact repeats. Equal values may be shown once. Records with an inconclusive call do not appear. The source holds several records for some structures; these can differ, active in one and inactive in another. The source made the active and inactive calls. Unless noted, the call rests on the fitted dose curve; in most records, active means well fitted curve in the direction sought with a large enough effect in the repeat runs; inconclusive means weak or mixed curves; inactive means no such curve, though single readings can be large; an effect the other way counts as inactive or inconclusive.
Assays:
[1] = molecular target: Progesterone receptor (Homo sapiens) (UniProt P06401); test: qHTS assay to identify small molecule agonists of the progesterone receptor (PR) signaling pathway (AID 1346784; calls by dose curve; further: nearly all actives have a fitted effect of over 30% in size; further: potency means the concentration at half of the fitted maximal effect)
In short: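 The screen uses PR-UAS-bla HEK 293T cells in charcoal-stripped serum (2%). Compounds are applied for 16 hr at 37C after a 6 hr pre-incubation, and reporter activity is detected with a FRET beta-lactamase substrate after 2 hr at room temperature.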

[2] = molecular target: Progesterone receptor (Homo sapiens) (UniProt P06401); test: qHTS assay to identify small molecule antagonists of the progesterone receptor (PR) signaling pathway (AID 1346795; active means well fitted inhibition curve with a large enough effect in the signal ratio in the repeat runs, not every such curve was filed as active; the % refers to the signal ratio)
In short: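 After 6 hr plating at 37C in 2% stripped-serum medium, PR-UAS-bla HEK293T cells got compounds, then 1 nM R5020. Sixteen hours later, LiveBLAzer substrate was applied for 2 hr at room temperature and fluorescence was recorded.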

[3] = qHTS assay to identify small molecule antagonists of the progesterone receptor (PR) signaling pathway - cell viability counter screen (AID 1346798); further: series mostly up to about 92 µM; nearly all actives have a fitted effect of over 50% in size
In short: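 Viability was determined by ATP-based luminescence (CellTiter-Glo) in PR-UAS-bla HEK293T cells cultured in 2% charcoal-stripped serum and incubated 16 hr with compounds under R5020 stimulation.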

[4] = qHTS assay to identify small molecule antagonists of the TGF-beta/Smad signaling pathway - cell viability counter screen (AID 1346824); further: nearly all actives have a fitted effect of over 50% in size
In short: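 SBE-bla HEK 293T cells, incubated overnight, then compound plus 0.25 ng/mL TGF-beta1 (stock added) for 5 hr at 37 C. Viability was read in the same wells by CellTiter-Glo luminescence after 30 min at room temperature.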

[5] = qHTS assay to identify small molecule agonists of the TGF-beta/Smad signaling pathway - cell viability counter screen (AID 1346829); further: top concentration of the series differs between compounds; nearly all actives have a fitted effect of over 45% in size
In short: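 HEK 293T SBE-bla line, 5 hr compound exposure at 37 C, multiplexed CellTiter-Glo viability read by luminescence.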

[6] = qHTS assay to identify small molecule agonists of the TGF-beta/Smad signaling pathway (AID 1346859; active means well fitted activation curve with a large enough effect in the signal ratio in the repeat runs, not every such curve was filed as active; the % refers to the signal ratio; further: series mostly up to about 77 µM)
In short: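 Dual-wavelength fluorescence (460/530 nm emission) quantified beta-lactamase expression under the Smad binding element in HEK 293T cells following 5 hr compound treatment at 37 C.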

[7] = molecular target: Thyrotropin-releasing hormone receptor (Homo sapiens) (UniProt P34981); test: qHTS assay to identify small molecule antagonists of the thyrotropin-releasing hormone receptor (TRHR) signaling pathway (AID 1346877; active means well fitted inhibition curve with a large enough effect in the repeat runs, not every such curve was filed as active; further: series mostly up to about 51 µM)
In short: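 Antagonism is measured as suppression of the calcium response to 1 nM TRH in TRHR-HEK293 cells that have been dye-loaded for 2 h at 37 °C after overnight plating. Each compound is tested at 15 concentrations in triplicate.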

[8] = molecular target: Thyrotropin-releasing hormone receptor (Homo sapiens) (UniProt P34981); test: qHTS assay to identify small molecule agonists of the thyrotropin-releasing hormone receptor (TRHR) signaling pathway (AID 1346891; calls by dose curve;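 further: HEK293 cells expressing TRHR with calcium dye readout; series mostly up to about 58 µM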)
In short: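 Kinetic fluorescence (3 min, 1 s intervals) reported intracellular calcium after compound transfer onto TRHR-Hek293 cells pre-loaded with dye for 2 h at 37 °C.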

[9] = Human pregnane X receptor (PXR) small molecule agonists, qHTS cell viability counter screen (AID 1346977); further: nearly all actives have a fitted effect of over 50% in size; further: potency means the concentration at half of the fitted maximal effect
In short: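 HepG2 cells stably carrying the PXR-Luc reporter are cultured with 5% charcoal-stripped FBS and treated with compounds for 24hr. CellTiter-Fluor is added at 23hr and fluorescence is read after 1hr.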

[10] = Caspase-3/7 induction in HepG2 cells by small molecules, qHTS assay (AID 1346978); further: nearly all actives have a fitted effect of over 15% in size; further: potency means the concentration at half of the fitted maximal effect
In short: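 Wild-type HepG2 cells, 2,000/well, settled 5 hr at 37 C and 5% CO2, then compound-treated for 17 hr; caspase-3/7 activity read by luminescent Caspase-Glo 3/7 after 30 min at room temperature.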

[11] = Caspase-3/7 induction in CHO-K1 cells by small molecules, qHTS cell viability counter screen (AID 1346979); further: nearly all actives have a fitted effect of over 35% in size; further: potency means the concentration at half of the fitted maximal effect
In short: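 Seeding: 1,500 CHO-K1 cells/well. Rest: 5hr, 37C. Treatment: compounds in DMSO, 16hr. Read: CellTiter-Fluor, 1hr, fluorescence.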

[12] = Caspase-3/7 induction in CHO-K1 cells by small molecules, qHTS assay (AID 1346980); further: nearly all actives have a fitted effect of over 15% in size; further: potency means the concentration at half of the fitted maximal effect
In short: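 Wild-type CHO-K1 cells exposed to compounds for 17hr at 37 C, 5% CO2. Caspase-3/7 activity then measured by Caspase-Glo 3/7 luminescence after 30min at room temperature.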

[13] = Caspase-3/7 induction in HepG2 cells by small molecules, qHTS cell viability counter screen (AID 1346981); further: series mostly up to about 92 µM; nearly all actives have a fitted effect of over 30% in size
In short: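 Cell viability is measured as a cytotoxicity counter screen alongside the Caspase-Glo 3/7 readout in identical wells. Wild-type HepG2 cells are treated with test compounds for 16 hr at 37 C before CellTiter-Fluor addition and a 1-hr incubation.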

[14] = molecular target: Nuclear receptor subfamily 1 group I member 2 (Homo sapiens) (UniProt O75469); test: Human pregnane X receptor (PXR) small molecule agonists, qHTS assay (AID 1346982); further: nearly all actives have a fitted effect of over 35% in size; further: potency means the concentration at half of the fitted maximal effect
In short: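 Cells: HepG2 stably carrying PXR-Luc. Medium held 5% charcoal-stripped FBS. Compounds in DMSO added after 5 hr plating, incubated 24 hr, then luminescence quantified with ONE-Glo.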

[15] = qHTS assay to identify small molecule agonists of the progesterone receptor (PR) signaling pathway - cell viability counter screen (AID 1346799; calls by dose curve; further: nearly all actives have a fitted effect of over 45% in size)
In short: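 Viability was scored by ATP luminescence (CellTiter-Glo, 30 min, room temperature) in the same wells used for the reporter readout, after 16 hr compound exposure of PR-UAS-bla HEK293T cells.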

[16] = molecular target: Nuclear receptor subfamily 1 group I member 2 (Rattus norvegicus) (UniProt Q9R1A7); test: Rat pregnane X receptor (rPXR) activation by small molecules, qHTS assay (AID 1346983); conditions: rPXR luciferase reporter cells, One-Glo luminescence, 24 h; max activation: stronger effect = higher value; further: nearly all actives have a fitted effect of over 20% in size
In short: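 Cell-based rPXR activation assay: rPXR cells, 2,000 per well, rested 5hr at 37 C, then exposed to compounds in DMSO for 24 hr at 37 C. Luciferase activity read by One-Glo luminescence after 30 min at room temperature.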

[17] = molecular target: Nuclear receptor subfamily 1 group I member 2 (Homo sapiens) (UniProt O75469); test: CYP3A4 induction through human pregnane X receptor (PXR) by small molecules, qHTS assay (AID 1346984); further: nearly all actives have a fitted effect of over 40% in size; further: potency means the concentration at half of the fitted maximal effect
In short: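 Quantitative HTS in DPX-2 cells, i.e. HepG2 transfected with PXR response element and CYP3A4-promoter luciferase. Compounds in DMSO incubated 24hr at 37C; then P450-Glo CYP3A4 substrate, 3uM final, 3hr; One-Glo luminescence.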

[18] = molecular target: Nuclear receptor subfamily 1 group I member 2 (Homo sapiens) (UniProt O75469); test: Human pregnane X receptor (PXR) activation by small molecules, qHTS assay (AID 1346985); further: nearly all actives have a fitted effect of over 40% in size; further: potency means the concentration at half of the fitted maximal effect
In short: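 DPX-2 cells (HepG2 co-transfected with a PXR response element and a CYP3A4-promoter luciferase construct) were seeded at 2,000 per well, rested 5 hr at 37C, then exposed to DMSO-dissolved compounds for 24 hr. Activation was read as luciferase luminescence.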

[19] = molecular target: Cytochrome P450 2D6 (Homo sapiens) (UniProt P10635); test: Cytochrome P450 Family 2 Subfamily D Member 6 (CYP2D6) small molecule antagonists: luciferase reporter qHTS assay (AID 1671196); further: nearly all actives have a fitted effect of over 50% in size; further: potency means the concentration at half of the fitted maximal effect
In short: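 Enzyme and proluciferin substrate were first combined with test chemical for 10 min at room temperature. Adding NADPH regeneration solution started a 1 h reaction, stopped with luciferin detection reagent and read by luminescence 20 min later.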
On the % scale 0 is the no-effect control and ±100 the full control effect.

Sequence of Nuclear receptor subfamily 1 group I member 2 (Homo sapiens) (O75469 whole entry, looked up): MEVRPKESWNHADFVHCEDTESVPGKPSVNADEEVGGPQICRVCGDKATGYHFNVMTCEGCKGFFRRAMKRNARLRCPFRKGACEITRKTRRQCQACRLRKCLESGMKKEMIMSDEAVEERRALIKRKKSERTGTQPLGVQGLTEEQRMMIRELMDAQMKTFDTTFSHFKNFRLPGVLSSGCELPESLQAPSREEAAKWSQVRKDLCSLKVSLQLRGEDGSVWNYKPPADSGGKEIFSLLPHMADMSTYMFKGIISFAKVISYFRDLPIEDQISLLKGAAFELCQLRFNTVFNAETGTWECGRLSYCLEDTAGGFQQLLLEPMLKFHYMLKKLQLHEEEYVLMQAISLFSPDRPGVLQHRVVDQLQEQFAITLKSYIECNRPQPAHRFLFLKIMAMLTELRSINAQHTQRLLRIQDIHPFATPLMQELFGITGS
Sequence of Cytochrome P450 2D6 (Homo sapiens) (P10635 whole entry, looked up): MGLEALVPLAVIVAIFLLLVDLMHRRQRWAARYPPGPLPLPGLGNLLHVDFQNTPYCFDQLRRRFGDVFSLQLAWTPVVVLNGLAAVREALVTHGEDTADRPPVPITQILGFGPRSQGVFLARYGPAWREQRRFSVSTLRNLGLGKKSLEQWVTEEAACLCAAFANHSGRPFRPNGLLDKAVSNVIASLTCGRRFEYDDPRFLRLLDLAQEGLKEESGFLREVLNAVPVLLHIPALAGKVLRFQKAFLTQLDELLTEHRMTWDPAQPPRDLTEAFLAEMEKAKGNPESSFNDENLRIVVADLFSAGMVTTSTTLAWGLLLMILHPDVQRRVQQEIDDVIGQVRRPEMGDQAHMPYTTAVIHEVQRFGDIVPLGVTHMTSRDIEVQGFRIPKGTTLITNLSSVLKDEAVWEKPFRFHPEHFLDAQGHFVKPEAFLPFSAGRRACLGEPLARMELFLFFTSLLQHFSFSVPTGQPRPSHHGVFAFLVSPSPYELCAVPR
Sequence of Nuclear receptor subfamily 1 group I member 2 (Rattus norvegicus) (Q9R1A7 whole entry, looked up): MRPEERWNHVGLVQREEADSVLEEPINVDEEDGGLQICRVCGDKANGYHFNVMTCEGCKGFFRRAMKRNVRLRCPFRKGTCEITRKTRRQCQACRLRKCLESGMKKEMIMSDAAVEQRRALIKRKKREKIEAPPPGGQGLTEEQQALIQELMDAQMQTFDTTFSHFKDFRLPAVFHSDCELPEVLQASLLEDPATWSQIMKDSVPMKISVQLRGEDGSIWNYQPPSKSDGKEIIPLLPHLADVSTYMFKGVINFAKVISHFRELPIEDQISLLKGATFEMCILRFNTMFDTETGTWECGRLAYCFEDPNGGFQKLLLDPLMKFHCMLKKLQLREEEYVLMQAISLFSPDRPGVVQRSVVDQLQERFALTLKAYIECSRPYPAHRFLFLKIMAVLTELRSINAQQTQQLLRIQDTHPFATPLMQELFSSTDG
Sequence of Progesterone receptor (Homo sapiens) (P06401 whole entry, looked up): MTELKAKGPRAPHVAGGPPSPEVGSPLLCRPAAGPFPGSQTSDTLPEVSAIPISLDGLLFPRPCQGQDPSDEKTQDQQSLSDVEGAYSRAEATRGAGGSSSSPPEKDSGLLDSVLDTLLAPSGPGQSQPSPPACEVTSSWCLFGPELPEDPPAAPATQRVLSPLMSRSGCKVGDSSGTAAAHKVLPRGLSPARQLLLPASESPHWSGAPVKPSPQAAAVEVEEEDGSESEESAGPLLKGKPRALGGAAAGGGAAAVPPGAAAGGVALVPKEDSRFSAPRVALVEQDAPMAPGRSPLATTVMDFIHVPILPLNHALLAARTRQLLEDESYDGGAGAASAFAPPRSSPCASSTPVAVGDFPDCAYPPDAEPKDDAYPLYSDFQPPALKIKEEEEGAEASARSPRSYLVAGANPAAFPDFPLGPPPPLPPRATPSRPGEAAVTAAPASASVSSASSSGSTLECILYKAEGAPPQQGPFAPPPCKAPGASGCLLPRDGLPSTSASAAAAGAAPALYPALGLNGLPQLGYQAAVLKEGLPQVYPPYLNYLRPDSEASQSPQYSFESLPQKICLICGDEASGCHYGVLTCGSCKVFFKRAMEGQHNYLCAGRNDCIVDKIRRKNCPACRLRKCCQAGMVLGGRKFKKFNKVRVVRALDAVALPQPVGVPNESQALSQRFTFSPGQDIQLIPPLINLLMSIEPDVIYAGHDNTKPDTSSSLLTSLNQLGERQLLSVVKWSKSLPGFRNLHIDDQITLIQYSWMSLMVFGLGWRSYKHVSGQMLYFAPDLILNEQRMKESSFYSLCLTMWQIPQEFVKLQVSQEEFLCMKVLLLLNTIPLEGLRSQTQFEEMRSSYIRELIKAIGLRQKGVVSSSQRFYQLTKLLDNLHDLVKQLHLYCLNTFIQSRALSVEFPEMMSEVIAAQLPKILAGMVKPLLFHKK
Sequence of Thyrotropin-releasing hormone receptor (Homo sapiens) (P34981 whole entry, looked up): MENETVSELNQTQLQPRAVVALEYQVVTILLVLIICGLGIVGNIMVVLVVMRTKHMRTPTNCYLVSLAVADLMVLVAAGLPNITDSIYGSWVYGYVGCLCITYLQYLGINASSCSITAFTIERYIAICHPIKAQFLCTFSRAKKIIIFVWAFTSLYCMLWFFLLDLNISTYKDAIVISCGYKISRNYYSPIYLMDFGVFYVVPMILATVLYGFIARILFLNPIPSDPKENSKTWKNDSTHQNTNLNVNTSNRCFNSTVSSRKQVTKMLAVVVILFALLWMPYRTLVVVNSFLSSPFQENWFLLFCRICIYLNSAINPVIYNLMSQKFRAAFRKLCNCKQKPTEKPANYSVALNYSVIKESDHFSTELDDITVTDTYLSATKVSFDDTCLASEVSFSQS

COC(=O)C(C)Oc1ccc(Oc2ncc(C(F)(F)F)cc2Cl)cc1 (stereo not given)
active: Potency [14] 61.9 µM and 61.1 µM
inactive: Potency [1] | Potency [2] | Potency [3] | Potency [4] | Potency [5] | outcome [6] | Potency [7] | Potency [8] | Potency [9] | Potency [10] | Potency [11] | Potency [12] | Potency [13]

Cc1ccc(/C(=C\CN2CCCC2)c2ccccn2)cc1
inactive: Potency [1] | Potency [2] | Potency [3] | Potency [15] | Potency [4] | Potency [5] | outcome [6] | Potency [10] | Potency [11] | Potency [12] | max activation [16] -1.02% | Potency [17] | Potency [18]

[Na+]
inactive: Potency [1] | Potency [2] | Potency [3] | Potency [15] | Potency [4] | Potency [5] | outcome [6] | Potency [9] | Potency [10] | Potency [11] | Potency [12] | Potency [13]

CC(C)(C)c1cccc(C(C)(C)C)c1O
inactive: Potency [1] | Potency [2] | Potency [3] | Potency [4] | Potency [5] | outcome [6] | Potency [9] | Potency [10] | Potency [11] | Potency [12]
59.8 µM (active) and inactive: Potency [14]

C=CC(C)(O)CCC=C(C)C (stereo not given)
inactive: Potency [1] | Potency [2] | Potency [3] | Potency [4] | Potency [5] | outcome [6] | Potency [7] | Potency [8] | Potency [9] | Potency [10] | Potency [11] | Potency [12] | Potency [13] | Potency [14] | Potency [19]

CC(=O)[C@@]1(O)CC[C@H]2[C@@H]3C[C@H](C)C4=CC(=O)C=C[C@]4(C)[C@@]3(F)[C@@H](O)C[C@@]21C
inactive: Potency [2] | Potency [3] | Potency [15] | Potency [4] | Potency [5] | outcome [6] | Potency [7] | Potency [8] | Potency [9] | Potency [10] | Potency [11] | Potency [12] | Potency [13] | Potency [17] | Potency [18]
active: Potency [1] 61.1 nM and 168 nM | Potency [14] 15.4 µM

CC(=O)Oc1ccc(C(c2ccc(OC(C)=O)cc2)c2ccccn2)cc1
inactive: Potency [1] | Potency [2] | Potency [3] | Potency [15] | Potency [4] | Potency [5] | Potency [7] | Potency [8] | Potency [9] | Potency [10] | Potency [11] | Potency [12] | Potency [13]
54.2 µM (active) and inactive: Potency [14]

C[C@]12C=CC(=O)C=C1CC[C@H]1[C@@H]3C[C@@H](O)[C@](O)(C(=O)CO)[C@@]3(C)C[C@H](O)[C@@]12F
inactive: Potency [1] | Potency [2] | Potency [3] | Potency [15] | Potency [4] | Potency [5] | outcome [6] | Potency [9] | Potency [10] | Potency [11] | Potency [12] | Potency [13] | Potency [14] | max activation [16] -5.29% | Potency [17] | Potency [18] | Potency [19]

CC[C@]12CCCN3CCc4c(n(c5ccccc45)[C@@](O)(C(=O)OC)C1)[C@@H]32
inactive: Potency [1] | Potency [2] | Potency [3] | Potency [15] | Potency [4] | Potency [5] | outcome [6] | Potency [9] | Potency [10] | Potency [11] | Potency [12] | Potency [13] | max activation [16] 1.48%
active: Potency [17] 12.6 µM | Potency [18] 14.1 µM | Potency [19] 10 µM and 8.71 µM

CCCCCCCCCCC(CO)CCCCCCCC (stereo not given)
inactive: Potency [3] | Potency [15] | Potency [4] | Potency [5] | outcome [6] | Potency [9] | Potency [10] | Potency [11] | Potency [12] | Potency [14] | max activation [16] -1.75% | Potency [17] | Potency [18] | Potency [19]

OCCNCCO
54.5 µM (active) and inactive: Potency [14]
inactive: Potency [1] | Potency [2] | Potency [3] | Potency [15] | Potency [4] | Potency [5] | outcome [6] | Potency [7] | Potency [8] | Potency [9] | Potency [10] | Potency [11] | Potency [12] | Potency [13] | Potency [19]

O=Cc1ccccc1C=O
19.3 µM (active) and inactive: Potency [14]
inactive: Potency [1] | Potency [2] | Potency [3] | Potency [4] | Potency [5] | outcome [6] | Potency [7] | Potency [8] | max activation [16] 5.06% | Potency [17] | Potency [18]
15.4 µM (active) and inactive: Potency [11]
21.7 µM (active) and inactive: Potency [12]
48.6 µM (active) and inactive: Potency [9] | Potency [10]
